The target in assay [1] is Aromatase (Homo sapiens) (UniProt P11511). Briefly: qHTS assay to identify aromatase inhibitors (AID 743083). Further: nearly all actives have a fitted effect of over 55% in size. Further: potency means the concentration at half of the fitted maximal effect. The following applies: MCF-7 aro ERE, testosterone-driven ERE luciferase, 24 h; series mostly up to 70.3 µM. On the technique in general: qHTS replaces the single test concentration by a dilution series.
Assay [2] deals with Acetylcholinesterase (Homo sapiens) (UniProt P22303). Briefly: Acetylcholinesterase (AChE) small molecule antagonists: colormetric cell-based qHTS assay (AID 1347395; calls by dose curve; further: nearly all actives have a fitted effect of over 30% in size). The following applies: SH-SY5Y cells AChE activity, colorimetric (Ellman); series mostly up to 115 µM. Put shortly: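 After overnight attachment at 37 C, SH-SY5Y cells get 30 min compound exposure; detection cocktail (acetylthiocholine, DTNB) then incubates 90 min at 37 C, and absorbance reflects AChE-generated thiocholine.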
Chain of Acetylcholinesterase (Homo sapiens) (P22303 whole entry, looked up): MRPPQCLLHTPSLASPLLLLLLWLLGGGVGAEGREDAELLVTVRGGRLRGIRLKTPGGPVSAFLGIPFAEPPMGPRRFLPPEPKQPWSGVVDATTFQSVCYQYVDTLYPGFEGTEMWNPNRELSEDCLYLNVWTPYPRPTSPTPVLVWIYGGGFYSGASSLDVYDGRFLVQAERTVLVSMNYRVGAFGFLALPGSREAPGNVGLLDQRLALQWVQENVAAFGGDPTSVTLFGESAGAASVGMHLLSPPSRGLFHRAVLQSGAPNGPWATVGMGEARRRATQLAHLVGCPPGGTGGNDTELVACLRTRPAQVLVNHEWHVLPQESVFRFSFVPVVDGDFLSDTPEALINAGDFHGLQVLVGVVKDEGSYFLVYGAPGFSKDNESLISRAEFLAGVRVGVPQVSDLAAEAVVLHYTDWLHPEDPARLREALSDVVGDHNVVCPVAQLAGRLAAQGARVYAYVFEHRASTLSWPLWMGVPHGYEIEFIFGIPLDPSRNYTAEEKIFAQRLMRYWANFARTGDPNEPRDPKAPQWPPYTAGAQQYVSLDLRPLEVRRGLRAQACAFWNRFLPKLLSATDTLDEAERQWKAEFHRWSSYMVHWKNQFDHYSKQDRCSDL

The target is the same in assay [3]. The assay is described as follows: Acetylcholinesterase (AChE) small molecule antagonists: enzyme-based qHTS assay (AID 1347397; calls by dose curve; further: nearly all actives have a fitted effect of over 55% in size). The following applies: Potency: AChE enzyme activity inhibition; outcome: AChE enzyme activity inhibition; series mostly up to 115 µM. Put shortly: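 Tox21 library chemicals are tested in qHTS format against recombinant human AChE. The enzyme, dispensed at 50 mU/mL, sits with compound for 30 min at room temperature. A DTNB–acetylthiocholine cocktail follows, and colour is read after 10 min.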

Assay [4] shares this target. Briefly: Acetylcholinesterase (AChE) small molecule antagonists: fluorescence cell-based qHTS assay (AID 1347398; calls by dose curve; further: nearly all actives have a fitted effect of over 50% in size). The following applies: SH-SY5Y cells; Potency: AChE activity; outcome: AChE activity; series mostly up to 115 µM. Put shortly:
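Cellular AChE inhibition: SH-SY5Y cells treated with test chemical for 30 min at 37 C, then acetylthiocholine hydrolysis followed over 40 min at room temperature via thiocholine-reactive Thiolite Green fluorescence (490/520 nm).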

For assay [5] the target is unchanged. The assay is described as follows: Acetylcholinesterase (AChE) small molecule antagonists: enzyme-based qHTS assay with human liver microsomes (AID 1347399; calls by dose curve; further: nearly all actives have a fitted effect of over 60% in size). The following applies: Potency: qHTS inhibition; outcome: qHTS inhibition; series mostly up to 115 µM. Put shortly: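 Recombinant human AChE (50 mU/mL in the enzyme mix) and human liver microsomes (0.25 mg/mL final) were preincubated with compound and NADPH (0.25 mg/mL final) for 30 min at 37 C. Acetylthiocholine/DTNB was then added; thiocholine was read colorimetrically after 10 min at room temperature.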

Assay [6] can be described thus: qHTS assay to identify small molecule antagonists of the retinoic acid receptor (RAR) signaling pathway (AID 1159552; further: nearly all actives have a fitted effect of over 50% in size; further: potency means the concentration at half of the fitted maximal effect). The following applies: C3RL4 RARE luciferase reporter, retinol-stimulated, 6 h; series mostly up to 92.4 µM. Put shortly:
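Test chemicals and DMSO controls were pin-transferred onto C3RL4 cells a day after seeding; retinol (1 uM final) followed at once. Luminescent reporter output was quantified after 6 hr of co-incubation and 30 min with detection reagent.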

Assay [7] in a line: Caspase-3/7 induction in HepG2 cells by small molecules, qHTS assay (AID 1346978). Further: nearly all actives have a fitted effect of over 15% in size. Further: potency means the concentration at half of the fitted maximal effect. The following applies: HepG2 caspase-3/7 activation, Caspase-Glo luminescence, 17 h; series mostly up to 92.4 µM. Put shortly:
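Wild-type HepG2 cells (2,000/well) were settled 5 h at 37 C, 5% CO2, then exposed to compounds in DMSO for 17 h. Caspase-3/7 activity was read by luminescence 30 min after adding Caspase-Glo 3/7 reagent at room temperature.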

The target of assay [8] is Aryl hydrocarbon receptor (Homo sapiens) (UniProt P35869). The assay is described as follows: qHTS assay to identify small molecule that activate the aryl hydrocarbon receptor (AhR) signaling pathway (AID 743085). Further: nearly all actives have a fitted effect of over 15% in size. The following applies: HepG2 AhR-luc (HG2L7.5c1), luciferase, 24 h; series mostly up to 70.3 µM. Put shortly: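 Stably transfected human liver carcinoma cells (HG2L7.5c1; 20 DRE-firefly luciferase) were incubated 5 h, dosed, and kept 24 h at 37C. Agonism was scored from increased luciferase luminescence.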
Chain of Aryl hydrocarbon receptor (Homo sapiens) (P35869 whole entry, looked up): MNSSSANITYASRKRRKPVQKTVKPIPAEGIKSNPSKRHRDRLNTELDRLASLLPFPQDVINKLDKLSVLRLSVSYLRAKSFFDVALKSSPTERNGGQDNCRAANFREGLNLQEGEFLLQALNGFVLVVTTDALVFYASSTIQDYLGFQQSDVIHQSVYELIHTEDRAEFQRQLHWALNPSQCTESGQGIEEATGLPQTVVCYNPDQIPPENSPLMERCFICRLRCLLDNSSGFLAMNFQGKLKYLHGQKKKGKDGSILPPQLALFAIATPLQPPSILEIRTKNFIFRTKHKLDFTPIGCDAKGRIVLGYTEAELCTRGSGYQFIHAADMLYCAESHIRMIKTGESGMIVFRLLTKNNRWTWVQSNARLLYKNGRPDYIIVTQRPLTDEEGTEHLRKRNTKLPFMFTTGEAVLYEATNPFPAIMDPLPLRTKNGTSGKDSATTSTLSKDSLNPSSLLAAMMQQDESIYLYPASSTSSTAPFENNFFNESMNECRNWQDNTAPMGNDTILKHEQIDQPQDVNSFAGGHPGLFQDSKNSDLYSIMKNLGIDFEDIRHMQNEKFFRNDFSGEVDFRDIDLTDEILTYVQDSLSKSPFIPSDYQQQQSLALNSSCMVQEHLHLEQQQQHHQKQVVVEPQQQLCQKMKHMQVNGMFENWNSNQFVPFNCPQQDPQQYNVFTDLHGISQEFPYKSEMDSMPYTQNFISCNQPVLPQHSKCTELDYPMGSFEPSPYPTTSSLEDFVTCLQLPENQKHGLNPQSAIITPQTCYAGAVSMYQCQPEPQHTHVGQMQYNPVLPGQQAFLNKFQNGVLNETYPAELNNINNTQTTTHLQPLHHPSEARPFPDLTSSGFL

Assay [9] is described as follows: qHTS assay to identify small molecule antagonists of the estrogen related receptor (ERR) signaling pathway - cell viability counter screen (AID 1224818). The following applies: ERR reporter cell line viability counter screen; series mostly up to 46.1 µM. Put shortly:
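ERR cells, 2,000/well; 6 h settle at 37 C/5% CO2; compound pin transfer (DMSO); 17.5 h at 37 C; CellTiter-Fluor, 30 min, fluorescence read.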

Assay [10] can be described thus: qHTS assay to identify small molecule antagonists of the estrogen related receptor (ERR) signaling pathway (AID 1224819; further: nearly all actives have a fitted effect of over 50% in size). The following applies: ERR reporter cell line, luciferase inhibition; series mostly up to 46.1 µM. Put shortly:
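qHTS in ERR cells, 2,000/well, 1536 format. Cpd (DMSO) added after 6 h settle, 18 h 37 C. One-Glo luminescence, 30 min RT.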

The nature of assay [11]: qHTS assay to identify small molecule agonists of the estrogen related receptor (ERR) signaling pathway (AID 1224820). The following applies: ERR reporter cell line, luciferase agonist mode; series mostly up to 46.1 µM. Put shortly: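 After 6 h plating (2,000 cells/well) and 18 h compound treatment at 37 C, ERR cells were lysed with One-Glo and luminescence read after 30 min at room temperature.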

In assay [12] the test system is estrogen-related receptor alpha (ERRalpha) with PGC-1alpha coactivator, human. Briefly: qHTS assay to identify small molecule antagonists of the estrogen related receptor signaling pathway with the pleiotropic PPARgamma coactivator (PGC) (AID 1224821; calls by dose curve;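 further: lower luminescence signal means antagonism of PGC/ERR signalling; nearly all actives have a fitted effect of over 50% in size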). The following applies: ERR/PGC reporter cell line, luciferase, antagonist mode; series mostly up to 46.1 µM. Put shortly: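 Luminescence from One-Glo luciferase reagent (30 min, room temperature) measured after 18 h compound treatment at 37 °C. Cells carry the PGC/ERR reporter and were seeded 6 h prior to dosing.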

Assay [13] is described as follows: qHTS assay to identify small molecule antagonists of the estrogen related receptor signaling pathway with the pleiotropic PPARgamma coactivator (PGC) cell viability counter screen (AID 1224822;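 further: viability read after 17.5 h compound exposure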). The following applies: ERR/PGC reporter cell line viability counter screen; series mostly up to 46.1 µM. Put shortly:
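Multiplexed viability counter screen run in PGC/ERR cells treated with compounds for 17.5 h at 37 C; live-cell protease signal measured by CellTiter-Fluor fluorescence.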

The structures appear in SMILES notation. Records with an inconclusive call do not appear. Calls of active or inactive are those of the source. Unless noted, the call rests on the fitted dose curve; in most records, active means well fitted curve in the direction sought with a large enough effect in the repeat runs; inconclusive means weak or mixed curves; inactive means no such curve, though single readings can be large; an effect the other way counts as inactive or inconclusive.

Chain of Aromatase (Homo sapiens) (P11511 whole entry, looked up): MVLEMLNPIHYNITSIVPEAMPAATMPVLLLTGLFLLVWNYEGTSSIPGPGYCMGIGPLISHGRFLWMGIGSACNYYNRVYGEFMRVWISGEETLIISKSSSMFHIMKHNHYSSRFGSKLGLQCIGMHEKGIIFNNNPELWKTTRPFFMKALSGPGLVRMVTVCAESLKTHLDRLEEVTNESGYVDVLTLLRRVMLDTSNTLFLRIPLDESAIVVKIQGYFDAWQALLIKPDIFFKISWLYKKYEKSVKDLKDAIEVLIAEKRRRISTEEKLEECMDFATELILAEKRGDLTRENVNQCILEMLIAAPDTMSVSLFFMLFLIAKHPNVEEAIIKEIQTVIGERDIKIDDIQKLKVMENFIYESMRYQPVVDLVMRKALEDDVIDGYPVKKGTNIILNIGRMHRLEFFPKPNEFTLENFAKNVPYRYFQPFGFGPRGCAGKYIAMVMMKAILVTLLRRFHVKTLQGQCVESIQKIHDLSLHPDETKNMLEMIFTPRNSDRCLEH

`CC(CCl)OC(C)CCl` (stereo not drawn): the Potency entry in assay [1], in assay [2], in [3], in assay [4] and in assay [5] was “inactive” throughout.
As to `C=CC(=O)OCCCC`, the Potency result in assay [1], in [2], in assay [3], in assay [4] and in [5] was “inactive” in each case.
For the molecule `Brc1ccc(-c2ccccc2)cc1`, the Potency entry in assay [1], in assay [6], in assay [2], in assay [3], in [4] and in assay [5] was “inactive” each time.
Turning to `COc1ccc(CCN2CCC(Nc3nc4ccccc4n3Cc3ccc(F)cc3)CC2)cc1`, the Potency in assay [1] was 21.1 µM (active); in [6], 1.25 µM (active); in assay [7], 26.6 µM (active).
`Cc1cccc([N+](=O)[O-])c1C`: the Potency result in assay [1], in [8], in assay [6], in [7], in assay [2] and in assay [3] was “inactive” in each case. For the same molecule, the Potency result in assay [4] and in assay [5] was “inactive” throughout.
For the molecule `CC(C)(C)c1cc(C(C)(C)C)c(O)c(C(C)(C)C)c1`, the Potency result in [1], in assay [8], in [7], in assay [2], in [3] and in assay [4] was “inactive” throughout. Moreover, the Potency result in assay [5] is “inactive”.
With `C[C@@]12C(=O)OC(=O)[C@]1(C)C1CCC2O1`, the Potency is 3.59 µM (active) in [1], 5.31 µM (active) in assay [6] and 0.376 µM (active) in assay [7]. Moreover, the Potency result in [8], in assay [3], in assay [4] and in assay [5] was “inactive” each time.
In the case of `c1cc(OCC2CO2)cc(OCC2CO2)c1` (stereo not drawn), in [1], the Potency was 38.3 µM (active). The Potency result in [8], in [6], in assay [3], in assay [4] and in assay [5] was “inactive” each time.
`CC(C)(C)OCC1CO1` (stereo not drawn): the Potency result in [1], in [6], in assay [2], in assay [3], in assay [4] and in assay [5] was “inactive” each time.
Consider `Nc1cccc(C(F)(F)F)c1`, for which the Potency entry in [1], in assay [8], in [6], in assay [2], in assay [3] and in assay [4] was “inactive” each time. In assay [5], the Potency entry is “inactive”.
As for `Fc1c(F)c(F)c(Br)c(F)c1F`, the Potency result in assay [1], in assay [8], in assay [6], in assay [7], in assay [2] and in assay [3] was “inactive” each time. For the same molecule, the Potency entry in [4] and in assay [5] was “inactive” each time.
On to `C[C@H]1C2Cc3ccc(O)cc3[C@@]1(C)CCN2CC1CC1`, for which the Potency result in assay [9], in [10], in assay [11], in [12] and in assay [13] was “inactive” each time.
With `CCCN(CCC)C1CCc2cccc(O)c2C1` (stereo not drawn), the Potency result in assay [9], in assay [10], in [11], in assay [12] and in assay [13] was “inactive” throughout.
For `CCCN(CCC)C1CCc2ccc(O)cc2C1` (stereo not drawn), the Potency result in assay [9], in assay [10], in assay [11], in [12] and in assay [13] was “inactive” in each case.
As to `NC(=O)c1cc(N2CC2)c([N+](=O)[O-])cc1[N+](=O)[O-]`, the Potency entry in assay [9], in [10], in assay [11], in assay [12] and in assay [13] was “inactive” each time.
Consider `COC(=O)N1CCN(C(=O)Cc2ccc(Cl)c(Cl)c2)C(CN2CCCC2)C1` (stereo not drawn), for which the Potency entry in assay [9], in [10], in assay [11], in assay [12] and in assay [13] was “inactive” each time.
Turning to `C[C@@H]1O[C@H](C[N+](C)(C)C)C[C@H]1O`, the Potency entry in assay [9], in assay [10], in assay [11], in assay [12] and in [13] was “inactive” throughout.
Consider `Cn1cnc(CCN)c1`, for which the Potency result in assay [9], in assay [10], in [11], in assay [12] and in assay [13] was “inactive” throughout.
`O=C(Cc1ccc(Cl)c(Cl)c1)N1CCCCC1CN1CCCC1` (stereo not drawn): the Potency entry in [9], in [10], in assay [11], in [12] and in assay [13] was “inactive” in each case.
On to `CC(=O)NCCc1c[nH]c2ccccc12`, for which the Potency entry in assay [9], in assay [10], in assay [11], in assay [12] and in assay [13] was “inactive” each time.
Regarding `O=c1ccc2[nH]cc(C3=CCNCC3)c2[nH]1`, the Potency result in assay [9], in assay [10], in assay [11], in [12] and in assay [13] was “inactive” throughout.
As for `CC(Cc1ccc(OCC(=O)O)cc1)NCC(O)c1cccc(Cl)c1` (stereo not drawn), the Potency result in assay [9], in assay [10], in assay [11], in [12] and in assay [13] was “inactive” throughout.
`Oc1ccc2c3c1O[C@H]1c4[nH]c5c(c4C[C@@]4(O)[C@@H](C2)N(CC2CC2)CC[C@]314)C[C@@]1(O)[C@H]2Cc3ccc(O)c4c3[C@@]1(CCN2CC1CC1)[C@H]5O4`: the Potency entry in [9], in [10], in assay [11], in assay [12] and in assay [13] was “inactive” each time.
With `CS(=N)(=O)CC[C@H](N)C(=O)O` (stereo partly drawn), the Potency result in [9], in assay [10], in assay [11], in assay [12] and in assay [13] was “inactive” throughout.

(Values after PubChem BioAssay (Tox21).)
